Here are results for 21 compounds from PubChem BioAssay.

Molecules are shown by their SMILES.

The nature of the assay: MRP1 drug-resistance reversers in H69AR cells – cell-based, doxorubicin co-treatment, pilot screen (AID 601). Particulars: H69AR cells, CellTiter-Glo, 72 h; compound alone cytotoxicity; at 10 µM. A general note: In ATP-based viability assays light output follows the ATP content of the culture.
Turning to `COc1ccc(C2=CC(=O)OC3(CCCCC3)O2)cc1`, the viability (usually a read-out of living cells in per cent, often relative to untreated cells) came to 56.5%.

Regarding `CCCCNC(=O)c1nnn(-c2ccccc2)c1N`, the viability is 92.2%.

For `Cc1ccc(Nc2nc(Oc3ccc(=O)[nH]n3)nc(N(C)C)n2)cc1`, the viability was determined as 94%.

As for `CN(C(=O)C1CCOC1)c1nnc(-c2cccnc2)s1` (stereo unspecified), the viability worked out at 88.5%.

Turning to `NS(=O)(=O)c1cc2c(cc1Cl)NC=NS2(=O)=O`, the viability amounted to 100%.

As for `COc1cccc(NC(=O)COC(=O)c2cccnc2)c1`, the viability stood at 91.1%.

Turning to `CCN=C1SC(CC(=O)Nc2ccccc2OCC)C(=O)N1CC` (stereo unspecified), the viability turned out to be 94.5%.

As to `O=S(=O)(NC1CCCCC1NS(=O)(=O)c1ccc(F)cc1)c1ccc(F)cc1` (stereo unspecified), the viability was found to be 94.1%.

`CCn1cnc2sc(C(=O)Nc3ccc4c(c3)OCO4)c(C)c2c1=O`: the viability was 94%.

On to `O=C1C2CCCN2C(c2ccccc2)N1c1ccc(Cl)cc1` (stereo unspecified), for which the viability is 104%.

For `CNc1nnc(-c2cccc(N(C)C)c2)s1`, the viability was 92%.

For `COC(=O)Cc1c(C)nc2nc[nH]n2c1=O`, the viability worked out at 105%.

For the compound `CCC(c1nnc(SCC(=O)Nc2ccc(C(=O)Nc3ccccc3OC)cc2)o1)N(C)C` (stereo unspecified), the viability stood at 107%.

Regarding `CC1Oc2ccccc2N(Cc2ccccc2Cl)C1=O` (stereo unspecified), the viability turned out to be 89.1%.

As to `CCn1cc(C(=O)O)c(=O)c2ccc(C)nc21`, the viability is 101%.

Turning to `COc1ccccc1NC(=O)Cc1noc(CSc2cc(C)c3ccccc3n2)n1`, the viability amounted to 92.5%.

Take `CC(COc1ccccc1)N(CCCl)Cc1ccccc1` (stereo unspecified): the viability is 56.1%.

As to `O=C(c1cnc2sccn2c1=O)N1CCc2ccccc2C1`, the viability worked out at 104%.

Take `COc1ccccc1N1CCN(c2cc(N3CCCC3)nc(C)n2)CC1`: the viability was 87.8%.

In the case of `COC(=O)CCn1nnc(-c2ccc(C)cc2)n1`, the viability worked out at 94.1%.

With `Cc1cccc(-n2c(SCc3cc(=O)n4ccsc4n3)nc3ccccc32)c1`, the viability is 78.5%.
